{"source": "the supplement of paper PMC10849652", "note": "Of roughly 7,900 targets only a part is listed; those with a hit were picked by preference. About 0.6% of all pairs of compound and target were hits. A number with no mark means an inactive call.", "data": [{"compound": "CC1=C(C=C(C=C1)NC(=O)C2=CC(=CC=C2)C(C)(C)C#N)NC3=CC4=C(C=C3)N=CN(C4=O)C", "experiment": "log2 fold change, soluble protein after heating vs DMSO (PISA); higher = thermal stabilisation; K562 cells, 10 uM, 30 min; active = over 0.2 and 3.5 SD of the protein, either way, in both replicates (recomputed)", "how_it_was_run": "(§1)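 K562 cells at 2×10^6 cells/mL were given 10 μM compound for 30 min. Aliquots then went through 3 min of heating across 48°C-58°C, were pooled, and were extracted in PBS with 0.5% NP-40 at 4°C, and the supernatant after 21,000xg for 90 min was quantified by TMTpro 16plex LC-MS/MS with channel sums equalised. Thermal stability relative to control samples, from duplicates, is given as log2 fold change.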", "values": [{"target": "CFAP36 isoform 2 (UniProt Q96G28)", "log2 fold change": 0.005}, {"target": "CHPT1 (UniProt Q8WUD6)", "log2 fold change": 0.088}, {"target": "CENPE (UniProt Q02224)", "log2 fold change": -0.018}, {"target": "C22orf39 (UniProt Q6P5X5)", "log2 fold change": -0.033}, {"target": "CASP10 isoform 4 (UniProt Q92851)", "sequence (Q92851 whole entry, looked up)": "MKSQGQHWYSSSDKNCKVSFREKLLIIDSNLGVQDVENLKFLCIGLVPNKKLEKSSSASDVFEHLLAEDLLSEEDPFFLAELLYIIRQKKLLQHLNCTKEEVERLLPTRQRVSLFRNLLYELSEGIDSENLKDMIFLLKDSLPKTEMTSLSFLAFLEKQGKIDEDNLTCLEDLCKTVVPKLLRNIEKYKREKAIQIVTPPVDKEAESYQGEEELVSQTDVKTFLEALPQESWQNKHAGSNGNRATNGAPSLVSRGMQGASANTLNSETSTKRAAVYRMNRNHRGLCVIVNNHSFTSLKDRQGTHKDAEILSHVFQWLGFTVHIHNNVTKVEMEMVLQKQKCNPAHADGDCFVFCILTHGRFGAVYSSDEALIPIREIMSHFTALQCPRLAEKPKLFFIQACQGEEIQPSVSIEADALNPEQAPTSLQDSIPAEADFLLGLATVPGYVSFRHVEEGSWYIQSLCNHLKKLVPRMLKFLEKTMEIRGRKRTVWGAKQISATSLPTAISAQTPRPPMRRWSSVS", "log2 fold change": 0.015}, {"target": "COPS3 isoform 2 (UniProt Q9UNS2)", "log2 fold change": -0.154}, {"target": "COX7B (UniProt P24311)", "log2 fold change": 0.048}, {"target": "CCM2 isoform 2 (UniProt Q9BSQ5)", "sequence (Q9BSQ5 whole entry, looked up)": "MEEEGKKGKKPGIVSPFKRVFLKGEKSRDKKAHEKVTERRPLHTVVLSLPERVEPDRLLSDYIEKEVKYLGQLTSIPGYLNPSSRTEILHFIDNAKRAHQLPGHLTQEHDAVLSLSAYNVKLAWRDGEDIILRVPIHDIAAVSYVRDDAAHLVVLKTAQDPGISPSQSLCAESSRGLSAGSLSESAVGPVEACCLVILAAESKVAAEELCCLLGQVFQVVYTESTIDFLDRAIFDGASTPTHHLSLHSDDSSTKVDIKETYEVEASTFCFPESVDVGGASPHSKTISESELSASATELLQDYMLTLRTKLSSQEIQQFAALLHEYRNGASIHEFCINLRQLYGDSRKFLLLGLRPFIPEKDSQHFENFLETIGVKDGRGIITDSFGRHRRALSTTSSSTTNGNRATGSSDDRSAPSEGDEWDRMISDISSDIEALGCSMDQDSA", "log2 fold change": -0.072}, {"target": "CCNT2 (UniProt O60583)", "log2 fold change": 0.092}, {"target": "CRTC1 isoform 2 (UniProt Q6UUV9)", "sequence (Q6UUV9 whole entry, looked up)": "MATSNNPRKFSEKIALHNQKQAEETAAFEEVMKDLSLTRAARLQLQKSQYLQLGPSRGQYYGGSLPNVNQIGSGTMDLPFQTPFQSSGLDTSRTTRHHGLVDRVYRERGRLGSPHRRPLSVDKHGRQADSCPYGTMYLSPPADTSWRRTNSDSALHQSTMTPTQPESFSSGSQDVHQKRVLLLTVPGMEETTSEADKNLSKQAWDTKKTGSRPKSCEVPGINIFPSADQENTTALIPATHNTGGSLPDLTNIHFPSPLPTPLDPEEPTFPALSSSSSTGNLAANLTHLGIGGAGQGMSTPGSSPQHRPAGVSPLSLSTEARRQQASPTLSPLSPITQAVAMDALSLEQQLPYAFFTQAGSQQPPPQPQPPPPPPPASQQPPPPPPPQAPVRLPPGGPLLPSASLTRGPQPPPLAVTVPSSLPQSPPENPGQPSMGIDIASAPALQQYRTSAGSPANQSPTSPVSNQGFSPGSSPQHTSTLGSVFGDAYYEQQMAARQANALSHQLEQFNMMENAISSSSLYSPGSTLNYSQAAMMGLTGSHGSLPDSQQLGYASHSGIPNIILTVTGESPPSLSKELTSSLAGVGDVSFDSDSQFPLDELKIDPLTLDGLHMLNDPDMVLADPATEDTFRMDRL", "log2 fold change": -0.001}, {"target": "CDK5 (UniProt Q00535)", "log2 fold change": -0.053}, {"target": "C15orf41 (UniProt Q9Y2V0)", "sequence (Q9Y2V0 whole entry, looked up)": "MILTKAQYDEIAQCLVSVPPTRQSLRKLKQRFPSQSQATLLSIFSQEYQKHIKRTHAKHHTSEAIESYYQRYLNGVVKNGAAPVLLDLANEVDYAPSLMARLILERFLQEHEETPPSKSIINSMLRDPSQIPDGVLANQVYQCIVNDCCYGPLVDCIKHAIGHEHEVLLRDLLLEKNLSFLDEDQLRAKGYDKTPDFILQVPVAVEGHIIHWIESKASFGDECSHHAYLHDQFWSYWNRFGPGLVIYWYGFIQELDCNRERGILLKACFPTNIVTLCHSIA", "log2 fold change": 0.022}, {"target": "CCDC167 (UniProt Q9P0B6)", "sequence (Q9P0B6 whole entry, looked up)": "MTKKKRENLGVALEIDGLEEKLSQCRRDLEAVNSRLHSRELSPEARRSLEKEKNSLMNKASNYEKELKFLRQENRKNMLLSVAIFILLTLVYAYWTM", "log2 fold change": 0.064}, {"target": "C6orf120 (UniProt Q7Z4R8)", "log2 fold change": -0.054}, {"target": "C9orf72 (UniProt Q96LT7)", "log2 fold change": 0.108}, {"target": "C19orf54 (UniProt Q5BKX5)", "sequence (Q5BKX5 whole entry, looked up)": "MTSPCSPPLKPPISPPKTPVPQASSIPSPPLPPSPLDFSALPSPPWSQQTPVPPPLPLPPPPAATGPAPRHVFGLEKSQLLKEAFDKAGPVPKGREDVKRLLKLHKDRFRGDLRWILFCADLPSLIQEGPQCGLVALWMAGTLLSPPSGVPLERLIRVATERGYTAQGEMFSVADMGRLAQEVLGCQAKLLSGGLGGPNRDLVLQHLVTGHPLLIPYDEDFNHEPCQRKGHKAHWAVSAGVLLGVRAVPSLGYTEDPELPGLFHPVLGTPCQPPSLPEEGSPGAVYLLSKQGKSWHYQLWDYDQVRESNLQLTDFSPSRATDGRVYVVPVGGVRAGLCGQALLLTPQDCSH", "log2 fold change": 0.096}, {"target": "CDK19 (UniProt Q9BWU1)", "sequence (Q9BWU1 whole entry, looked up)": "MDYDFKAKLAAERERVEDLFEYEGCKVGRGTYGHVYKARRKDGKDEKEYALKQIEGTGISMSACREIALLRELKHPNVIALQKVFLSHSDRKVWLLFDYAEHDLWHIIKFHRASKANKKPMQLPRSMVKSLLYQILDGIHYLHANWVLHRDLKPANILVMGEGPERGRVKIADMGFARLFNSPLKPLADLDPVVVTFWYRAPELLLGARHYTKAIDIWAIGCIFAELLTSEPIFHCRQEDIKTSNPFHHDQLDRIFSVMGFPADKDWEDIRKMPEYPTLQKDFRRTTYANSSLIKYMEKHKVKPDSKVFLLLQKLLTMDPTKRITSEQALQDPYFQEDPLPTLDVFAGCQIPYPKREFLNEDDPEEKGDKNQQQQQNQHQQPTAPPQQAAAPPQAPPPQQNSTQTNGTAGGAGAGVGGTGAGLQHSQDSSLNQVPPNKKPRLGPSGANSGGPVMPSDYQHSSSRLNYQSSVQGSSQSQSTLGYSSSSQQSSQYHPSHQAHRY", "log2 fold change": -0.032}, {"target": "CASP9 (UniProt P55211)", "sequence (P55211 whole entry, looked up)": "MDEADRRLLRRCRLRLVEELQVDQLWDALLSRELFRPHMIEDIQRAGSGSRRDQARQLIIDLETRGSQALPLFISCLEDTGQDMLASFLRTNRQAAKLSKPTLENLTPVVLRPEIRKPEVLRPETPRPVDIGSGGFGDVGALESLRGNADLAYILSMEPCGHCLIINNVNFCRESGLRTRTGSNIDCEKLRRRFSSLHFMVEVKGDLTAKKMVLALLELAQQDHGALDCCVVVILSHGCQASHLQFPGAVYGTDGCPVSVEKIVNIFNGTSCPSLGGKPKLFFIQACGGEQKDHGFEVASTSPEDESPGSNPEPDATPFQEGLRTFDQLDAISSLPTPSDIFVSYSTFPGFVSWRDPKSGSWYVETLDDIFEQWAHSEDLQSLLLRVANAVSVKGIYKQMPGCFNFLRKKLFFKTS", "log2 fold change": 0.103}, {"target": "CRTC3 (UniProt Q6UUV7)", "log2 fold change": -0.017}, {"target": "COG2 (UniProt Q14746)", "log2 fold change": -0.064}, {"target": "CCNC (UniProt P24863)", "log2 fold change": 0.207}, {"target": "CCNDBP1 (UniProt O95273)", "sequence (O95273 whole entry, looked up)": "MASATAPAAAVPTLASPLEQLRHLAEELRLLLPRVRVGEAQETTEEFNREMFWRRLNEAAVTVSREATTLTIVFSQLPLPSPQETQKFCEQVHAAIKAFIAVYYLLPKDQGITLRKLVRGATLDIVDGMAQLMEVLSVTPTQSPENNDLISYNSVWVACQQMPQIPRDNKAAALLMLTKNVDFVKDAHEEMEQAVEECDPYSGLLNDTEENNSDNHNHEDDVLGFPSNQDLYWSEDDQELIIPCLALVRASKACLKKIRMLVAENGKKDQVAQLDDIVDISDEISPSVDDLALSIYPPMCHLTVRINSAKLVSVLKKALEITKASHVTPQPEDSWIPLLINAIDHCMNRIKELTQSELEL", "log2 fold change": -0.104}, {"target": "CIR1 (UniProt Q86X95)", "sequence (Q86X95 whole entry, looked up)": "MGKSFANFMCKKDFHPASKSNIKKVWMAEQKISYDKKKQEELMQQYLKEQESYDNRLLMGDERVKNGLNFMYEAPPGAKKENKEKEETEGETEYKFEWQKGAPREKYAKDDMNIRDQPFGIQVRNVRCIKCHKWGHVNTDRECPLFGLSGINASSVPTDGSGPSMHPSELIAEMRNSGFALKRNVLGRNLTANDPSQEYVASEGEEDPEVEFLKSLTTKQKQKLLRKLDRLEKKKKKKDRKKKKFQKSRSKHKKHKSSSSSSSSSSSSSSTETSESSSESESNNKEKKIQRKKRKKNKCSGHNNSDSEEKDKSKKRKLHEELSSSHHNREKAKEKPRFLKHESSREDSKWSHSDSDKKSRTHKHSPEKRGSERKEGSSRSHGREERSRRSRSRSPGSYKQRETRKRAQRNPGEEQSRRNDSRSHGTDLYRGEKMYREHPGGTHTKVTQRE", "log2 fold change": -0.04}, {"target": "CDK8 (UniProt P49336)", "log2 fold change": 0.002}, {"target": "COX17 (UniProt Q14061)", "log2 fold change": -0.015}, {"target": "CHAF1A (UniProt Q13111)", "log2 fold change": 0.035}, {"target": "CRYM-AS1 (UniProt A6NIL9)", "log2 fold change": 0.239}, {"target": "CORO2A (UniProt Q92828)", "log2 fold change": 0.014}, {"target": "CSNK1D (UniProt P48730)", "log2 fold change": -0.001}, {"target": "CDCA2 (UniProt Q69YH5)", "log2 fold change": -0.134}, {"target": "CMTM3 (UniProt Q96MX0)", "log2 fold change": 0.052}, {"target": "CDK17 isoform 2 (UniProt Q00537)", "log2 fold change": 0.105}, {"target": "CDKN1B (UniProt P46527)", "sequence (P46527 whole entry, looked up)": "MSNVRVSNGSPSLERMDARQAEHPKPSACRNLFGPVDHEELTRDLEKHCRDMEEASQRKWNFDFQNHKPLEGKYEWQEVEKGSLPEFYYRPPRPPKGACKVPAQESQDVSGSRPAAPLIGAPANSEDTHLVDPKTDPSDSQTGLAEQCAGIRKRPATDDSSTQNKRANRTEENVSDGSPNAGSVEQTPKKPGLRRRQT", "log2 fold change": -0.016}, {"target": "CAB39L (UniProt Q9H9S4)", "log2 fold change": -0.142}, {"target": "CHST10 (UniProt O43529)", "sequence (O43529 whole entry, looked up)": "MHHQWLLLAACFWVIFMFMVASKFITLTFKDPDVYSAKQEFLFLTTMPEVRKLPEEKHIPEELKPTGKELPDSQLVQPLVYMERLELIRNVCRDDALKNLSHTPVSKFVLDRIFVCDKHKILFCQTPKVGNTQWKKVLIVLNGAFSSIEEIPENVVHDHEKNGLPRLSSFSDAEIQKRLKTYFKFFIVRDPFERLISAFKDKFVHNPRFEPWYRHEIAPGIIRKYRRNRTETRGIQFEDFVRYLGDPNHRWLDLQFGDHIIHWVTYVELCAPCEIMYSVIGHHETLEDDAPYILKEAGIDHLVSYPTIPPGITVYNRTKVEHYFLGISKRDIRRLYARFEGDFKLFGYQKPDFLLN", "log2 fold change": 0.067}, {"target": "CLN8 (UniProt Q9UBY8)", "sequence (Q9UBY8 whole entry, looked up)": "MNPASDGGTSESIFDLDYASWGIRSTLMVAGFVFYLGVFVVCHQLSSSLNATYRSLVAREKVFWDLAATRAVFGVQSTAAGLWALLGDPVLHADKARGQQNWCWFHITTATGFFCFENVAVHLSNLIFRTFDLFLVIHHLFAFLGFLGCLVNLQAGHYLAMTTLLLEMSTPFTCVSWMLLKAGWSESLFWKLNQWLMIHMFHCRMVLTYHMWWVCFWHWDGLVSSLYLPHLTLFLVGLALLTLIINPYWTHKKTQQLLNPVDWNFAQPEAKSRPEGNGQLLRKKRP", "log2 fold change": -0.018}]}, {"compound": "CC1=C(C=C(C=C1)NC(=O)C2=CC(=CC=C2)N(C)C)NC(=O)C3=CC=C(C=C3)O", "experiment": "log2 fold change, soluble protein after heating vs DMSO (PISA); higher = thermal stabilisation; K562 cells, 10 uM, 30 min; active = over 0.2 and 3.5 SD of the protein, either way, in both replicates (recomputed)", "how_it_was_run": "as §1", "values": [{"target": "CFAP36 isoform 2 (UniProt Q96G28)", "log2 fold change": 0.024}, {"target": "CHPT1 (UniProt Q8WUD6)", "log2 fold change": 0.055}, {"target": "CENPE (UniProt Q02224)", "log2 fold change": 0.063}, {"target": "C22orf39 (UniProt Q6P5X5)", "log2 fold change": 0.059}, {"target": "CASP10 isoform 4 (UniProt Q92851)", "log2 fold change": 0.026}, {"target": "COPS3 isoform 2 (UniProt Q9UNS2)", "log2 fold change": 0.03}, {"target": "CCM2 isoform 2 (UniProt Q9BSQ5)", "log2 fold change": -0.068}, {"target": "CCNT2 (UniProt O60583)", "log2 fold change": 0.042}, {"target": "CRTC1 isoform 2 (UniProt Q6UUV9)", "log2 fold change": 0.195}, {"target": "CDK5 (UniProt Q00535)", "log2 fold change": -0.009}, {"target": "C15orf41 (UniProt Q9Y2V0)", "log2 fold change": -0.026}, {"target": "CCDC167 (UniProt Q9P0B6)", "log2 fold change": -0.039}, {"target": "C6orf120 (UniProt Q7Z4R8)", "log2 fold change": 0.045}, {"target": "C9orf72 (UniProt Q96LT7)", "log2 fold change": -0.009}, {"target": "C19orf54 (UniProt Q5BKX5)", "log2 fold change": -0.053}, {"target": "CDK19 (UniProt Q9BWU1)", "log2 fold change": 0.212}, {"target": "CASP9 (UniProt P55211)", "log2 fold change": -0.091}, {"target": "CRTC3 (UniProt Q6UUV7)", "log2 fold change": 0.087}, {"target": "COG2 (UniProt Q14746)", "log2 fold change": 0}, {"target": "CCNC (UniProt P24863)", "log2 fold change": -0.072}, {"target": "CCNDBP1 (UniProt O95273)", "log2 fold change": 0.027}, {"target": "CIR1 (UniProt Q86X95)", "log2 fold change": -0.38}, {"target": "CDK8 (UniProt P49336)", "log2 fold change": -0.005}, {"target": "COX17 (UniProt Q14061)", "log2 fold change": -0.358}, {"target": "CHAF1A (UniProt Q13111)", "log2 fold change": -0.054}, {"target": "CRYM-AS1 (UniProt A6NIL9)", "log2 fold change": -0.066}, {"target": "CORO2A (UniProt Q92828)", "log2 fold change": 0.157}, {"target": "CSNK1D (UniProt P48730)", "log2 fold change": 0.003}, {"target": "CDCA2 (UniProt Q69YH5)", "log2 fold change": 0.033}, {"target": "CDKN1B (UniProt P46527)", "log2 fold change": -0.009}, {"target": "CAB39L (UniProt Q9H9S4)", "log2 fold change": -0.008}, {"target": "CHST10 (UniProt O43529)", "log2 fold change": -0.096}, {"target": "CLN8 (UniProt Q9UBY8)", "log2 fold change": 0.081}]}]}
